From paper PMC7826789 (International Journal of Molecular Sciences, 2021)

Experiments:
Conditions in all cases: Compound Concentration (nM):1000
AMPK-alpha1 = tested on: T1, AMPK-alpha1
T1 construct: gene PRKAA1

AMPK-alpha2 = tested on: T2, AMPK-alpha2
T2 construct: gene PRKAA2

ANKK1 = tested on: ANKK1
ARK5 = tested on: T3, ARK5
T3 construct: gene NUAK1

ASK1 = tested on: T4, ASK1
T4 construct: gene MAP3K5

ASK2 = tested on: T5, ASK2
T5 construct: gene MAP3K6

AURKA = tested on: AURKA
AURKB = tested on: AURKB
AURKC = tested on: AURKC
AXL = tested on: AXL
BIKE = tested on: T6, BIKE
T6 construct: gene BMP2K

BLK = tested on: BLK
BMPR1A = tested on: BMPR1A
BMPR1B = tested on: BMPR1B
BMPR2 = tested on: BMPR2
BMX = tested on: BMX
BRAF(V600E) = tested on: BRAF(V600E)
BRAF = tested on: BRAF
BRK = tested on: T7, BRK
T7 construct: gene PTK6

BRSK1 = tested on: BRSK1
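Note: KINOMEscan scanMAX binding as percent activity remaining versus control; lower means stronger binding.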

O=C(Nc1n[nH]c2nc(-c3ccc(O)cc3)c(Br)cc12)C1CC1 [SB-725317]
Percent Control (AMPK-alpha1): 100%
Percent Control (AMPK-alpha2): 100%
Percent Control (ANKK1): 100%
Percent Control (ARK5): 100%
Percent Control (ASK1): 100%
Percent Control (ASK2): 100%
Percent Control (AURKA): 100%
Percent Control (AURKB): 91%
Percent Control (AURKC): 59%
Percent Control (AXL): 100%
Percent Control (BIKE): 63%
Percent Control (BLK): 92%
Percent Control (BMPR1A): 98%
Percent Control (BMPR1B): 69%
Percent Control (BMPR2): 100%
Percent Control (BMX): 100%
Percent Control (BRAF(V600E)): 5.3%
Percent Control (BRAF): 17%
Percent Control (BRK): 100%
Percent Control (BRSK1): 46%

COc1ccc2cc(-c3c(-c4ccncc4)nc(-c4ccc(S(C)(=O)=O)cc4C)n3C)ccc2c1 [SB-633825]
Percent Control (AMPK-alpha1): 53%
Percent Control (AMPK-alpha2): 90%
Percent Control (ANKK1): 100%
Percent Control (ARK5): 100%
Percent Control (ASK1): 83%
Percent Control (ASK2): 74%
Percent Control (AURKA): 87%
Percent Control (AURKB): 66%
Percent Control (AURKC): 85%
Percent Control (AXL): 88%
Percent Control (BIKE): 100%
Percent Control (BLK): 52%
Percent Control (BMPR1A): 79%
Percent Control (BMPR1B): 63%
Percent Control (BMPR2): 91%
Percent Control (BMX): 54%
Percent Control (BRAF(V600E)): 86%
Percent Control (BRAF): 97%
Percent Control (BRK): 44%
Percent Control (BRSK1): 100%

COC(=O)Nc1nc2ccc(Oc3ccc(NC(=O)Nc4cc(C(F)(F)F)ccc4F)cc3)cc2s1.Cl [GW693917A]
Percent Control (AMPK-alpha1): 69%
Percent Control (AMPK-alpha2): 82%
Percent Control (ANKK1): 85%
Percent Control (ARK5): 100%
Percent Control (ASK1): 100%
Percent Control (ASK2): 64%
Percent Control (AURKA): 71%
Percent Control (AURKB): 13%
Percent Control (AURKC): 50%
Percent Control (AXL): 6%
Percent Control (BIKE): 75%
Percent Control (BLK): 61%
Percent Control (BMPR1A): 89%
Percent Control (BMPR1B): 80%
Percent Control (BMPR2): 99%
Percent Control (BMX): 100%
Percent Control (BRAF(V600E)): 17%
Percent Control (BRAF): 30%
Percent Control (BRK): 96%
Percent Control (BRSK1): 100%

CCS(=O)(=O)c1ccc(OC)c(Nc2ncc(-c3cccc(F)c3)o2)c1 [GW621970X]
Percent Control (AMPK-alpha1): 100%
Percent Control (AMPK-alpha2): 91%
Percent Control (ANKK1): 100%
Percent Control (ARK5): 100%
Percent Control (ASK1): 100%
Percent Control (ASK2): 75%
Percent Control (AURKA): 100%
Percent Control (AURKB): 89%
Percent Control (AURKC): 100%
Percent Control (AXL): 97%
Percent Control (BIKE): 100%
Percent Control (BLK): 16%
Percent Control (BMPR1A): 95%
Percent Control (BMPR1B): 64%
Percent Control (BMPR2): 100%
Percent Control (BMX): 100%
Percent Control (BRAF(V600E)): 73%
Percent Control (BRAF): 91%
Percent Control (BRK): 100%
Percent Control (BRSK1): 100%

CC1=C(C(=O)Nc2ccc3[nH]ncc3c2)C(c2ccc3ccccc3c2)CC(=O)N1 (centres unmarked) [GSK270822A]
Percent Control (AMPK-alpha1): 76%
Percent Control (AMPK-alpha2): 81%
Percent Control (ANKK1): 100%
Percent Control (ARK5): 81%
Percent Control (ASK1): 98%
Percent Control (ASK2): 84%
Percent Control (AURKA): 39%
Percent Control (AURKB): 49%
Percent Control (AURKC): 62%
Percent Control (AXL): 91%
Percent Control (BIKE): 100%
Percent Control (BLK): 35%
Percent Control (BMPR1A): 100%
Percent Control (BMPR1B): 43%
Percent Control (BMPR2): 75%
Percent Control (BMX): 78%
Percent Control (BRAF(V600E)): 80%
Percent Control (BRAF): 100%
Percent Control (BRK): 80%
Percent Control (BRSK1): 100%

O=C1Nc2ccc(C(=O)c3ccco3)cc2C1=Cc1cc(Cl)c(O)c(Cl)c1 [GW406108X]
Percent Control (AMPK-alpha1): 90%
Percent Control (AMPK-alpha2): 94%
Percent Control (ANKK1): 9.2%
Percent Control (ARK5): 100%
Percent Control (ASK1): 100%
Percent Control (ASK2): 72%
Percent Control (AURKA): 35%
Percent Control (AURKB): 22%
Percent Control (AURKC): 58%
Percent Control (AXL): 100%
Percent Control (BIKE): 59%
Percent Control (BLK): 100%
Percent Control (BMPR1A): 100%
Percent Control (BMPR1B): 35%
Percent Control (BMPR2): 0%
Percent Control (BMX): 81%
Percent Control (BRAF(V600E)): 1.2%
Percent Control (BRAF): 4.4%
Percent Control (BRK): 100%
Percent Control (BRSK1): 100%

C/C(Nc1ccc(S(N)(=O)=O)cc1)=C1/C(=O)Nc2ccccc21 [GW335962X]
Percent Control (AMPK-alpha1): 78%
Percent Control (AMPK-alpha2): 87%
Percent Control (ANKK1): 50%
Percent Control (ARK5): 100%
Percent Control (ASK1): 100%
Percent Control (ASK2): 69%
Percent Control (AURKA): 66%
Percent Control (AURKB): 16%
Percent Control (AURKC): 71%
Percent Control (AXL): 73%
Percent Control (BIKE): 100%
Percent Control (BLK): 100%
Percent Control (BMPR1A): 99%
Percent Control (BMPR1B): 97%
Percent Control (BMPR2): 84%
Percent Control (BMX): 86%
Percent Control (BRAF(V600E)): 86%
Percent Control (BRAF): 100%
Percent Control (BRK): 95%
Percent Control (BRSK1): 91%

COc1ccc2c(-c3ccnc(Nc4cccc(OC(F)(F)F)c4)n3)cnn2n1 [GW810372X]
Percent Control (AMPK-alpha1): 100%
Percent Control (AMPK-alpha2): 100%
Percent Control (ANKK1): 89%
Percent Control (ARK5): 100%
Percent Control (ASK1): 100%
Percent Control (ASK2): 78%
Percent Control (AURKA): 100%
Percent Control (AURKB): 100%
Percent Control (AURKC): 57%
Percent Control (AXL): 87%
Percent Control (BIKE): 58%
Percent Control (BLK): 100%
Percent Control (BMPR1A): 100%
Percent Control (BMPR1B): 100%
Percent Control (BMPR2): 100%
Percent Control (BMX): 90%
Percent Control (BRAF(V600E)): 92%
Percent Control (BRAF): 100%
Percent Control (BRK): 100%
Percent Control (BRSK1): 100%

CN(C)c1cc2c(Nc3ccc4c(cnn4Cc4ccccc4)c3)ncnc2cn1 [GW282974X]
Percent Control (AMPK-alpha1): 90%
Percent Control (AMPK-alpha2): 100%
Percent Control (ANKK1): 100%
Percent Control (ARK5): 100%
Percent Control (ASK1): 100%
Percent Control (ASK2): 73%
Percent Control (AURKA): 74%
Percent Control (AURKB): 100%
Percent Control (AURKC): 92%
Percent Control (AXL): 98%
Percent Control (BIKE): 86%
Percent Control (BLK): 80%
Percent Control (BMPR1A): 100%
Percent Control (BMPR1B): 91%
Percent Control (BMPR2): 100%
Percent Control (BMX): 100%
Percent Control (BRAF(V600E)): 99%
Percent Control (BRAF): 92%
Percent Control (BRK): 75%
Percent Control (BRSK1): 92%

COc1cc(C=NNc2ncnc3c2cnn3-c2ccccc2)ccc1O [GW513184X]
Percent Control (AMPK-alpha1): 100%
Percent Control (AMPK-alpha2): 100%
Percent Control (ANKK1): 48%
Percent Control (ARK5): 84%
Percent Control (ASK1): 100%
Percent Control (ASK2): 100%
Percent Control (AURKA): 33%
Percent Control (AURKB): 96%
Percent Control (AURKC): 59%
Percent Control (AXL): 60%
Percent Control (BIKE): 25%
Percent Control (BLK): 16%
Percent Control (BMPR1A): 40%
Percent Control (BMPR1B): 20%
Percent Control (BMPR2): 100%
Percent Control (BMX): 100%
Percent Control (BRAF(V600E)): 65%
Percent Control (BRAF): 77%
Percent Control (BRK): 100%
Percent Control (BRSK1): 54%
